# Mcl-1 Bim block – inhibitors of Bim peptide binding to Mcl-1, primary screen, biochemical, bead-based flow cytometry, multiplex. Induced myeloid leukemia cell differentiation protein Mcl-1 (Homo sapiens), Q07820. 190,000 compounds, 0.1% hits. AID 1009, 2008. inhibition, % at 10 µM. Bim peptide-Mcl-1 binding; in the data active means inhibition above about 40%;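 further: 0% = no compound tracer wells and 100% = peptide blocker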
# Mcl1-Noxa inh – Mcl-1/Noxa binding inhibitors, primary screen, biochemical, TR-FRET, 1536-well. Induced myeloid leukemia cell differentiation protein Mcl-1 (Homo sapiens), Q07820. TR-FRET Mcl-1/Noxa peptide binding, 2 h. inhibition, % at 21.7 µM. 220,000 compounds, 1.5% hits;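 active means compounds that cut the protein-peptide binding signal by more than 50% relative to plate controls in a single-dose test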;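 further: His-tagged Mcl-1 with rhodamine Noxa BH3 peptide and terbium anti-His antibody; 0% = Mcl-1 plus Noxa peptide wells and 100% = peptide-only wells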
# Mcl1-Bid inh – Mcl-1/Bid binding inhibitors, primary screen, biochemical, TR-FRET, 1536-well | TR-FRET Mcl-1/Bid-Dy647 peptide binding | inhibition, % at 21.7 µM | 220,000 compounds, 0.97% hits | AID 1021, 2008;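 active means compounds that cut the binding signal by more than half at the single screening dose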;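 further: His-tagged Mcl-1 with europium anti-His antibody binding Bid BH3 peptide; 0% = Mcl-1 plus peptide wells and 100% = peptide-only wells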
# 14-3-3 Bad inh – inhibitors of 14-3-3 zeta/Bad binding, primary screen, biochemical, TR-FRET, bovine 14-3-3 zeta; 14-3-3 protein zeta/delta (Bos taurus), P63103; TR-FRET 14-3-3zeta/Dy647-pBad peptide displacement, 1 h; inhibition, % at 21.7 µM; 220,000 compounds, 0.71% hits; AID 781, 2007;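 active means inhibition above about 70%, limit read from the data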;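 further: 0% = full 14-3-3 plus peptide FRET controls and 100% = background without 14-3-3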
# Target sequence (P63103 whole entry, looked up): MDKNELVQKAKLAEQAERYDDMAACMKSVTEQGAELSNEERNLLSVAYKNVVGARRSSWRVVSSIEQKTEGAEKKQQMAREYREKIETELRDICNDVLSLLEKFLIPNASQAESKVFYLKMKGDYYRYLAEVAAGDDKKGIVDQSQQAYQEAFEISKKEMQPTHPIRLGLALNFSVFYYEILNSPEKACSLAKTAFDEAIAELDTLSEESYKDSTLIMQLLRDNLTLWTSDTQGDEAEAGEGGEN
# NCF1 inh – p47phox/p22phox peptide binding inhibitors, primary screen, biochemical, uHTS, NADPH oxidase regulatory subunit; Neutrophil cytosol factor 1 (Homo sapiens), P14598; fluorescence polarization, 2 h; inhibition, % at 24.7 µM; 220,000 compounds, 0.53% hits;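 active means inhibition above about 30%, limit read from the data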;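 further: 0% = p47phox with labelled peptide and 100% = labelled peptide alone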
# Target sequence (P14598 whole entry, looked up): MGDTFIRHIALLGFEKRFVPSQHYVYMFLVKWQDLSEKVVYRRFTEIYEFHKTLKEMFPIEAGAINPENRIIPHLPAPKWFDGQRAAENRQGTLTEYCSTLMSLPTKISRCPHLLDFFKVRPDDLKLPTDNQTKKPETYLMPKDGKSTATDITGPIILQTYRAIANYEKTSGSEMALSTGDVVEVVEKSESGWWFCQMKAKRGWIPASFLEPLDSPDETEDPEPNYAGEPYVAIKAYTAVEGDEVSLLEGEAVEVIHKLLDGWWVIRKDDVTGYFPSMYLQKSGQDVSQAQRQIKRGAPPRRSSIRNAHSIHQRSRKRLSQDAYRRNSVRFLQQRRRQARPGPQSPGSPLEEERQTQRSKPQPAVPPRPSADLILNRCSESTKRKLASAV
# The depositor's hits bear a star; / = no result given; + = active, no number; [ ] = remark or other dose. Most compounds without a hit are left out; they make up all but 3.1% or so of the library.
SMILES,Mcl-1 Bim block,Mcl1-Noxa inh,Mcl1-Bid inh,14-3-3 Bad inh,NCF1 inh
CCC(=O)Nc1ccccc1C(=O)OCC(=O)c1cccc2ccccc12,-1.0,-2.9,3.6,85.3*[fluorescence artefact?],-4.6
O=C1CCCC2(O)C1C(c1cccc(Br)c1)NC(=O)N2Cc1ccccc1 (stereo not drawn),41.0*,-1.9,-34.5,6.7,0.6
O=C(CC(C(=O)O)c1c[nH]c2ccccc12)c1ccccc1 (stereo not drawn),-2.0,21.5,81.7*,2.2,0.5
O=C1NN(c2ccccc2)C(=O)/C1=C\c1cccc(OC(=O)c2cccs2)c1,-3.0,57.3*,16.1,11.7,-8.1
CCOC(=O)c1sc(N/N=C/c2ccccc2)nc1C,-11.0,22.7,-2.6,1.4,-15.2
O=c1ccc(Oc2nc(N3CCCCC3)nc(N3CCCCC3)n2)n[nH]1,1.0,3.9,-40.7,74.0*,-0.9
CCN1CCN(Cc2ccc(NC(=O)c3cc(NC(=O)C4=NN(c5ccccc5)C(=O)C4)cc(OC)c3)cc2C(F)(F)F)CC1,/,68.5*,-39.4,60.4,-7.5
O=S(=O)(Nc1cc(Sc2cccc3cccnc23)c(O)c2ccccc12)c1ccccc1,2.0,68.3*,-13.4,9.5,13.6
C=CCSc1nc2c(cc1C#N)CCC2,0.0,26.5,18.4,89.9*[fluorescence artefact?],-8.4
COc1ccc(/C=C/C(=O)c2cc(Br)ccc2O)cc1OC,0.0,13.7,-23.0,-0.8,-7.1
O=C(O)c1sc2cc(C(F)(F)F)cnc2c1-c1ccccn1,-3.0,-9.6,-13.7,6.2,-0.7
CCCS(=O)(=O)N1CCN(CC2CC3C=CC2C3)CC1 (stereo not drawn),2.0,18.1,-7.5,71.9*,-1.7
CC(=O)N1CCN(c2ccc(NCc3ccc(C)cc3)cc2)CC1,0.0,52.9*,-10.9,-5.1,2.9
CCN(c1ccc(NC(=O)COC(=O)CCC(=O)c2ccc(F)cc2)cc1)C(C)C,-3.0,46.2,-29.6,-20.8,0.8
O=C(O)/C(=C/c1ccco1)NC(=O)c1ccccc1,-1.0,23.6,-28.9,0.0,-2.6
CCOc1ccc(/C=N/NC(=O)CN2CCCCCCC2)cc1,-4.0,14.7,40.6,21.8,-3.2
CCOc1ccccc1Nc1nc(-c2sc(NC(=O)c3cccc(Cl)c3)nc2C)cs1,-6.0,23.6,-49.2,70.7*,-8.9
C=C(C)c1cccc(C(C)(C)NC(=O)N2CCN(C/C=C/c3ccccc3)CC2)c1,1.0,14.3,-21.6,-26.4,-6.5
Cc1cccc(-c2c3c(=O)n(C)c(=O)n(C)c3c3cccnn23)c1,-2.0,4.9,-34.8,-15.7,-11.1
CCC(=O)OCCNc1cc(SCCC(=O)OC)c2nonc2c1[N+](=O)[O-],-1.0,14.8,-4.0,6.5,-5.5
Nc1ccc2c(c1)COc1ccccc1O2,-4.0,17.6,-33.5,-2.0,-15.3
Cn1c(=O)c2cc(S(=O)(=O)Nc3cc(C(=O)O)cc(C(=O)O)c3)ccc2n(C)c1=O,46.0*,1.8,-24.9,-3.4,-4.4
CC(C)NC(=O)C(OC(=O)c1ccccc1)C(OC(=O)c1ccccc1)C(=O)O (stereo not drawn),-4.0,2.3,15.0,70.2*,-12.9
Cc1ccc(Cl)cc1Nc1nc(-c2sc(NC(=O)c3ccccc3)nc2C)cs1,-2.0,106.0*,100.3*,82.7*[fluorescence artefact?],-30.0
CCN(CC)c1ccc(NC(=O)c2ccc(=O)[nH]c2)cc1S(=O)(=O)Nc1ccccc1OC,-7.0,23.0,-18.8,-0.1,-2.0
SMILES,Mcl-1 Bim block,Mcl1-Noxa inh,Mcl1-Bid inh,14-3-3 Bad inh,NCF1 inh
Cc1ccc(-n2c(SCC(=O)NCc3ccco3)nc3sc4c(c3c2=O)CC(C)(C)SC4)cc1,2.0,-85.4,88.7*,-25.2,-14.0
COc1ccc(NC(=O)Cc2c(SC)c3ccccc3n2Cc2ccccc2)cc1,-4.0,77.5*,-3.9,3.5,9.0
c1ccc(Oc2cccc(OCCn3cncn3)c2)cc1,-1.0,31.5,59.4*,65.5,6.6
COc1ccc2nc(NC(=O)c3ccc(-c4cccc([N+](=O)[O-])c4)o3)sc2c1,10.0,62.0*,78.6*,65.2,0.6
Cc1ccc(C(C)C)c(OCc2ccc(C(=O)N/N=C/c3ccc(C(=O)O)cc3)cc2)c1,/,50.0,-70.4,-2.6,-29.0
CCN1C(=O)c2cccc3c(NS(=O)(=O)c4ccc(NC(C)=O)cc4)ccc1c23,4.0,-15.2,-76.1,-6.8,0.4
CCOC(=O)c1ccc2[nH]c3c(c2c1)CN(C)CC3,0.0,15.0,-13.3,-1.4,-12.5
Cc1nn(-c2ccccc2)c2sc(C(=O)O)cc12,0.0,2.0,9.0,23.0,-2.6
CCOc1ncccc1C(=O)N1CCN(c2cccc(C)c2C)CC1,-3.0,7.4,-13.8,87.6*,-4.5
Cc1cccc(OCCCCCn2ccnc2)c1,3.0,15.7,51.1*,70.0,-13.9
CNCCCOc1cc(C)cc(C)c1C,-3.0,24.0,6.7,25.7,-2.4
CC(C)CC(=O)N=C1SC2CS(=O)(=O)CC2N1Cc1ccccc1Cl (stereo not drawn),/,10.5,-5.1,-2.1,-5.0
Cc1cccc(NC(=O)Cn2c(O)c(N=NC(=O)c3ccccc3O)c3ccccc32)c1,-1.0,66.4*,66.2*,59.1,32.7*
CC(=C\C(=O)O)/C(=C\c1cccc2ccccc12)C(=O)O,/,-0.9,-31.8,-0.1,-4.2
CC(C)CN(C(=O)COC(=O)c1cc2c(s1)CCC2)C1CCS(=O)(=O)C1 (stereo not drawn),1.0,55.4*,-29.3,-18.9,-3.1
CCOc1ccc(N2C(=O)CCC2=O)cc1,3.0,6.0,-22.2,-8.9,9.6
CC(C)(C)c1c(Cl)c(O)c(-c2ccccc2)c(=O)n1-c1ccccc1,-2.0,35.5,86.1*,79.5*,12.0
NC(=O)c1ccccc1NC(=O)Nc1cccc2ccccc12,-5.0,14.7,-12.7,-13.8,-8.4
COc1ccc(C(CNC(=O)c2cc3ccccc3o2)N2CCCCC2)cc1 (stereo not drawn),-2.0,12.1,-34.4,-20.2,-9.3
Cc1cc(-c2ccco2)n2c(nc3ccccc32)c1C#N,0.0,-8.6,96.3*,-11.8,-15.8
CCNS(=O)(=O)c1ccc2c(c1)n(C)c(=O)n2C,-1.0,-0.9,5.3,-8.0,-1.2
COc1ccc(OC)c(NC(=O)COC(=O)c2c3c(nc4ccccc24)CCCC3)c1,-2.0,9.3,-3.2,-2.2,-5.4
